Screens: PubChem, National Center for Advancing Translational Sciences (NCATS)
Anesthetic bind – qHTS Assay for Identification of Novel General Anesthetics; Ferritin light chain (Equus caballus), P02791; apoferritin/1-aminoanthracene competitive binding, fluorescence; Potency, µM (highest dose often 77.5 µM), for the others: at the highest dose activity change, negative = displacement, most hits filed as inhibitors; 350,000 compounds, 0.074% hits; AID 485281, 2010; note: potency is the fitted concentration of half-maximal effect; % is set by controls: 0 for no effect and ±100 for the full control effect; nearly all actives have a fitted effect of over 20% in size
Target sequence (P02791 2-175 limits assumed): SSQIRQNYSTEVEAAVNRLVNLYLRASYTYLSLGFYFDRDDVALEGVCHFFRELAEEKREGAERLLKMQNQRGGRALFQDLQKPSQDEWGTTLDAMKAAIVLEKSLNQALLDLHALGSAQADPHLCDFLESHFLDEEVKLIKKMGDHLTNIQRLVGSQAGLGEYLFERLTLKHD
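In PBS, apoferritin at 10 uM is loaded with 1-AMA from a 50% saturated solution. After 10 min of compound exposure at ambient temperature, reduced 535 nm fluorescence indicates probe displacement.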
Mito fusion act – qHTS Assay for Small Molecule Inhibitors of Mitochondrial Division or Activators of Mitochondrial Fusion; S. cerevisiae fusion-defective mutant growth rescue, CellTiterGlo 48 h; Potency, µM (highest dose often 46.1 µM), without a hit: top-dose growth rescue (activation), most hits filed as activators; 320,000 compounds, 0.23% hits; note: potency is the fitted concentration of half-maximal effect; % of control where 0% means no effect; nearly all actives have a fitted effect of over 45% in size
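Temperature-sensitive fusion-defective S. cerevisiae (e.g. fzo1-1, mgm1-5) were grown with compound in YPEG medium (3% ethanol, 3% glycerol) for 48 hours at 37C. Growth rescue was measured as viability by CellTiterGlo luminescence after 10 minutes at ambient.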
aSyn yeast inh – qHTS of alpha-syn Inhibitors. Yeast expressing alpha-synuclein, growth rescue, BacTiter-Glo, 24 h. Potency, µM (doses to about 46.1 µM), for the others: top-dose growth rescue (activation), most hits filed as activators. 370,000 compounds, 0.14% hits. AID 652106, 2013; note: potency is the fitted concentration of half-maximal effect; % of control where 0% means no effect; nearly all actives have a fitted effect of over 65% in size
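Readout is rescue of growth in alpha-synuclein-expressing yeast, so inhibitors of toxicity appear as activators. Growth after 24 hr at 30 deg C in galactose medium is quantified by luminescence.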
pAkt inh – HTS Assay for Inhibitors of Akt Phophorylation: Primary Screen; Neuro2A IGF-stimulated pAkt S473 HTRF, 20 min; stronger effect = lower value; activity change, % for hits at 50 µM; 360,000 compounds, 0.32% hits; AID 651550, 2012; in the data active = activity change below about -80%; inconclusive = mostly about -51% to -80%; note: % is set by controls: 0 for no effect and ±100 for the full control effect
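Neuro2A cells in DMEM with 0.5% FBS, overnight at 37 deg C, given compound at single 50 µM final, then IGF (6 nM final) for 20 min at 37 deg C. Lysed; phospho-Akt Ser473 by HTRF after 24 h, 665/615 ratio.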
CCT chaperon mod – High-Throughput Screening for Modulators of Cytosolic Chaperonin Activity; purified chaperonin ATPase assay, HTRF ADP detection, 30 min; activity change, % (test concentration not listed), hits read low; 360,000 compounds, 0.3% hits; AID 651819, 2012; in the data active = activity change below about -30%; note: % is set by controls: 0 for no effect and ±100 for the full control effect
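TRiC (40 or 20 nM final, by batch activity) in 30 mM Tris pH 7.4, 100 mM KCl, 5 mM MgCl2, 1 mM DTT was treated with compound at 76 uM single dose, then 10 uM ATP, 30 min at 37 °C. ADP was read by HTRF Transcreener.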
TDP-43 yeast inh – qHTS of TDP-43 Inhibitors. TDP-43 expressing yeast growth rescue, BacTiter-Glo, 24 h. Potency, µM (highest dose often 46.1 µM), inactives show at the top dose growth rescue (activation), actives largely listed as activators. 410,000 compounds, 1.8% hits. AID 652104, 2013; note: potency is the fitted concentration of half-maximal effect; % of control where 0% means no effect; nearly all actives have a fitted effect of over 50% in size
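Yeast cells expressing TDP-43 under galactose induction are exposed to compounds for 24 hr at 30 deg C. BacTiter-Glo luminescence measures growth, so protective compounds score as activators.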
The depositor's hits bear a star; [ ] = dose if it differs, or a comment. Hits are enriched below; roughly 2.5% of the tested compounds scored in any of these assays. Unless noted, calls come from the whole dose curve; as a rule, active = well fitted curve in the direction sought with a large enough effect; inconclusive = small, poorly fitted or top-dose-only effect, or another doubt; inactive = no such curve, though single readings can be large; an effect the other way counts as inactive or inconclusive.

COc1cc2c(NC3CCN(C)CC3)nc(N3CCCN(C)CC3)nc2cc1OCCN(C)C was read as aSyn yeast inh -3.5%.
`O=C(COc1ccc2c(c1)CCC2)NCc1ccccc1` gave Anesthetic bind 2.7%, Mito fusion act 4.2%, aSyn yeast inh 8.6%, pAkt inh inactive, CCT chaperon mod -0.9 and TDP-43 yeast inh 11.2µM*.
For Cc1ccc(CNc2cc(C)nc3nc(-c4ccc(C)cc4)nn23)cc1 the results were Anesthetic bind -17.0%, aSyn yeast inh -0.8% and TDP-43 yeast inh 24.3%.
`Cc1cc(NS(=O)(=O)c2ccc(CC(C)C)cc2)no1` gave Anesthetic bind -13.4%, Mito fusion act 13.9%, aSyn yeast inh 1.9%, pAkt inh inactive, CCT chaperon mod -0.6 and TDP-43 yeast inh 17.8µM*.
Cc1cccc(N2C(=O)CSC23C(=O)N(Cc2cccc(C(F)(F)F)c2)c2ccccc23)c1 (centres undefined) was read as Anesthetic bind -8.3%, aSyn yeast inh -11.1% and TDP-43 yeast inh 5.0%.
`CCNC(=O)C(=O)N/N=C/c1cc([N+](=O)[O-])ccc1O` gave Anesthetic bind -6.9%, Mito fusion act 22.4µM*, aSyn yeast inh inconclusive, pAkt inh inactive, CCT chaperon mod 0.5 and TDP-43 yeast inh 20µM*.
Screening CC(=O)OC[C@@H]1O[C@H](C/C=N\O[C@@H](C)c2cn([C@H](CO)Cc3ccccc3)nn2)C=C[C@@H]1OC(C)=O returned Anesthetic bind -0.2%[15.3 µM].
Screening O=C(O)/C=C/C(=O)Nc1cccc2c1-c1ccccc1C2=O returned aSyn yeast inh -13.7%, pAkt inh inactive, CCT chaperon mod -0.2 and TDP-43 yeast inh 20µM*.
Screening Cc1cc(C)c(NC(=O)CS)c(Cl)c1 returned Anesthetic bind -9.1%, Mito fusion act -0.9%, aSyn yeast inh -0.9%, pAkt inh inactive, CCT chaperon mod -1.9 and TDP-43 yeast inh 14.2%.
Screening Clc1ccccc1CSc1nnc(-c2ccncc2)o1 returned Anesthetic bind inconclusive, Mito fusion act -2.3%, aSyn yeast inh 7.1%, pAkt inh inactive, CCT chaperon mod 0.5 and TDP-43 yeast inh 10µM*.
COc1ccc(N2C(=O)CS(=O)(=O)C23C(=O)N(Cc2ccc(F)cc2)c2ccc(C)cc23)cc1 (centres undefined) was read as Anesthetic bind -3.3%, aSyn yeast inh -2.1% and TDP-43 yeast inh 10.7%.
CCNC(=O)c1cccc(NC(=O)c2cc(C3CC3)nc3c2cnn3C(C)C)c1 was read as Mito fusion act 5.0%, aSyn yeast inh 0.4%, pAkt inh inactive, CCT chaperon mod 0.7 and TDP-43 yeast inh 4.9%.
O=C(NCc1ccco1)c1cc2cc(Br)ccc2o1 was read as Anesthetic bind -5.2%, Mito fusion act 1.1%, aSyn yeast inh -3.1%, pAkt inh inactive, CCT chaperon mod -0.7 and TDP-43 yeast inh 22.4µM*.
For CC(C)(C)c1ccc(COC(=O)CN2C(=O)NC3(CCCC3)C2=O)cc1 the results were Mito fusion act 5.3%, aSyn yeast inh 5.2%, pAkt inh inactive, CCT chaperon mod -1.5 and TDP-43 yeast inh 1.9%.
`COc1ccc(OC(=O)c2ccncc2)cc1` gave Anesthetic bind -15.3%, Mito fusion act -3.3%, aSyn yeast inh 6.4%, pAkt inh inactive, CCT chaperon mod 1.2 and TDP-43 yeast inh 26.8%.
For Cc1cccc(-n2c(O)c(C=NCCCN3CCOCC3)c3ccccc3c2=O)c1 the results were Anesthetic bind -6.4%, Mito fusion act 6.0%, aSyn yeast inh 3.2%, pAkt inh -120.5%*, CCT chaperon mod -2.1 and TDP-43 yeast inh 8.1%.
For CC(C)(C)C(=O)Nc1cc(S(=O)(=O)Nc2ccc(Cl)cc2)ccc1Cl the results were Anesthetic bind -16.7%, Mito fusion act 17.8µM*, aSyn yeast inh 19.0%, pAkt inh inactive, CCT chaperon mod -6.8 and TDP-43 yeast inh 0.6%.
`COc1ccc(-n2c(C)cc(C(=O)CN3C(=O)c4ccccc4C3=O)c2C)cc1` gave Anesthetic bind -8.2%, Mito fusion act -1.2%, aSyn yeast inh 0.1%, pAkt inh inactive, CCT chaperon mod 1.1 and TDP-43 yeast inh 0.0%.
N#Cc1ccc(/C=C2\C=Cc3ccccc32)cc1 was read as aSyn yeast inh -9.5%.
`O=C(CCSCc1ccccc1F)N1CCN(c2ccc(F)cc2)CC1` gave Anesthetic bind -15.7% and TDP-43 yeast inh 11.2µM*.
Screening CCOc1ccc(OCC)c(NC(=O)Cn2nc(CC)n3c(cc4sccc43)c2=O)c1 returned Anesthetic bind -7.1% and TDP-43 yeast inh 16.5%.
Clc1cccc2sc(N3CCCC3)nc12 was read as Anesthetic bind -2.4%, Mito fusion act -7.6%, aSyn yeast inh 2.2%, pAkt inh inactive, CCT chaperon mod -1.7 and TDP-43 yeast inh 12.6µM*.
`O=C(COC(=O)C12CC3CC(CC(Cl)(C3)C1)C2)NCc1ccco1` gave aSyn yeast inh 0.3%.
For CCCc1[nH]nc2c1C1(C(=O)N(CC)c3ccccc31)C(C#N)=C(N)O2 (centres undefined) the results were Anesthetic bind -10.0%, Mito fusion act -0.9%, aSyn yeast inh -6.2%, pAkt inh -109.8%*, CCT chaperon mod -0.3 and TDP-43 yeast inh -12.1%.
For Cc1cc(C)n2nc(SCc3nnc(SCc4ccccc4C)s3)nc2n1 the results were Anesthetic bind inconclusive, Mito fusion act 11.3%, aSyn yeast inh inconclusive, pAkt inh inactive, CCT chaperon mod -0.9 and TDP-43 yeast inh inconclusive.
Screening COc1ccc2c(c1)OC[C@H]1[C@H]2N2C(=O)c3cc(C)ccc3NC(=O)[C@@]2(C)[C@H]1c1ccccc1 returned aSyn yeast inh 3.6%, pAkt inh inactive, CCT chaperon mod 0.1 and TDP-43 yeast inh inconclusive.
Screening O=c1cnn([C@@H]2O[C@H](CO)[C@@H](O)[C@H]2O)c(=O)[nH]1 returned Anesthetic bind -0.5%, Mito fusion act -2.1%, aSyn yeast inh 5.62µM*, CCT chaperon mod 0.1 and TDP-43 yeast inh 12.9%.
`O=C(c1ccc(Cl)cc1)N1CCC(O)(CSc2ccc(Cl)cc2)CC1` gave Anesthetic bind -18.0%, Mito fusion act 15.8%, aSyn yeast inh inconclusive, pAkt inh inactive, CCT chaperon mod 1.1 and TDP-43 yeast inh 35.5µM*.
For O=C(COc1cccnc1[N+](=O)[O-])Nc1ccccc1Sc1ccccc1 the results were Anesthetic bind 2.6%, Mito fusion act 4.1%, aSyn yeast inh 25.6%, pAkt inh inactive, CCT chaperon mod 0.6 and TDP-43 yeast inh 14.1µM*.
